Compounds with a hit are over-represented: about 3% of the library has one in this group of screens.
pPAFAH FP inh: pPAFAH enzyme inhibitors, primary screen, biochemical, fluorescence polarization, human. recombinant pPAFAH, FP-rhodamine probe fluorescence polarization. Platelet-activating factor acetylhydrolase (Homo sapiens), Q13093. AID 463082, 2010. 1.5% of 330,000 active. inhibition, % at 3.39 µM;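 active = inhibition above the mean inhibition across the screen plus 3 SD, cut at about 25% in these data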;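 note: inhibitors block binding of the rhodamine activity-based probe so polarization drops; 0% = enzyme with DMSO and 100% = wells lacking pPAFAH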
DAGLB inhibitor: DAGLB lipase inhibitors, primary screen, biochemical, fluorescence, HTS. HEK293T DAGLB membrane lysate, EnzChek fluorogenic substrate. inhibition, % at 5.17 µM. 0.059% of 340,000 active. AID 504411, 2011; in the data active = inhibition above about 34%;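 note: 0% = enzyme with vehicle and 100% = wells lacking enzyme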
Target sequence (Q8NCG7 whole entry, looked up): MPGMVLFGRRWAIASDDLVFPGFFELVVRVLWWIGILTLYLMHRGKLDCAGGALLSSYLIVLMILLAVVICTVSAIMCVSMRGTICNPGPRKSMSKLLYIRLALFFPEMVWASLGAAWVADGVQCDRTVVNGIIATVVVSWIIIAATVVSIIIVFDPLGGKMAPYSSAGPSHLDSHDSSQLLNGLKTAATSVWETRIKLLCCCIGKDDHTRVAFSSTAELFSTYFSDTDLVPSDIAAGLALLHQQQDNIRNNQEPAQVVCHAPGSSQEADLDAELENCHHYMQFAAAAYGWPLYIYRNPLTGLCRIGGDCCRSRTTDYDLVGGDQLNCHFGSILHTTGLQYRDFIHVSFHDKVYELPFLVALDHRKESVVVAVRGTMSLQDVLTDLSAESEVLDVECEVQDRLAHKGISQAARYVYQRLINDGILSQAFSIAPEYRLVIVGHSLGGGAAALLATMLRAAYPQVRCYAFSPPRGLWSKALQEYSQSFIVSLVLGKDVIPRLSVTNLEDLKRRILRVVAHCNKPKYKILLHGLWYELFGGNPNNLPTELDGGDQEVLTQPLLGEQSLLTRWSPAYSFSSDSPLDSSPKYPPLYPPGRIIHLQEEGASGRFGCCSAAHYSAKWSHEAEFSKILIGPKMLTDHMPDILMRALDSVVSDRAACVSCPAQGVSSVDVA
PAFAH1B3 inh: PAFAH1B3 enzyme inhibitors, primary screen, biochemical, fluorescence polarization, human. Platelet-activating factor acetylhydrolase IB subunit alpha1 (Homo sapiens), Q15102. recombinant PAFAH1B3, FP-rhodamine probe. inhibition, % at 3.39 µM. 0.28% of 340,000 active;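 active = inhibition above the screen-wide average of all tested compounds plus 3 SD, cut at about 25% in these data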;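 note: 0% = enzyme with DMSO only and 100% = wells lacking PAFAH1B3 protein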
ATG4B inh: ATG4B protease inhibitors, primary screen, biochemical, fluorescence, uHTS; Cysteine protease ATG4B (Homo sapiens), Q9Y4P1; ATG4B cleavage of LC3-PLA2, NBD-HPC fluorescence, 1 h; inhibition, % at 8.33 µM; 0.51% of 340,000 active; AID 504462, 2011; in the data active = inhibition above about 40%
PAFAH1B2 inh: PAFAH1B2 enzyme inhibitors, primary screen, biochemical, fluorescence polarization, human. recombinant PAFAH1B2, FP-rhodamine activity probe. inhibition, % at 3.39 µM. 1.2% of 340,000 active. AID 492953, 2010;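 active = inhibition above the mean of all tested compounds plus 3 SD, cut at about 24% in these data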;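 note: 0% = enzyme with DMSO and 100% = wells lacking PAFAH1B2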
PAFAH2 FP inh: PAFAH2 enzyme inhibitors, primary screen, biochemical, fluorescence polarization, human; 0.99% of 340,000 active; inhibition, % at 3.39 µM; AID 492956, 2010; recombinant PAFAH2, FP-rhodamine activity probe; Platelet-activating factor acetylhydrolase 2, cytoplasmic (Homo sapiens), Q99487;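 active = inhibition above the mean over all tested compounds plus 3 SD, cut at about 30% in these data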;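 note: inhibitors block probe labeling of enzyme so polarization drops; 0% = enzyme with DMSO and 100% = wells lacking PAFAH2 protein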
ATG4B confirm: ATG4B protease inhibitors, retest, confirmation, biochemical, fluorescence, single concentration; inhibition, % at 8.33 µM; 92% of 320 active; ATG4B protease fluorescent substrate cleavage assay; shares compounds with ATG4B inh; in the data active = inhibition above about 39%
PLA2 ctr: PLA2 enzyme inhibition, counter-screen for ATG4B inhibitor project, biochemical, single concentration, uHTS hits. shares compounds with ATG4B inh. purified PLA2, NBD-C6-HPC fluorescence, 45 min. inhibition, % at 8.33 µM. 66% of 1,600 active. AID 588402, 2011; in the data active = inhibition above about 50%
* hit, by the source's call.

`CC(C#N)Sc1nc2ccccc2c(=O)n1-c1ccccc1` (stereo not drawn) gave pPAFAH FP inh 2, DAGLB inhibitor -3, PAFAH1B3 inh -1, ATG4B inh 47*, PAFAH1B2 inh 6, PAFAH2 FP inh -3 and PLA2 ctr 56*.
Screening CCn1c(N2CCN(S(=O)(=O)c3ccc(F)cc3)CC2)nc2ccccc21 returned pPAFAH FP inh -2, DAGLB inhibitor -3, PAFAH1B3 inh 4, ATG4B inh 28, PAFAH1B2 inh 5 and PAFAH2 FP inh 2.
For Cc1ccc(OC(C)C(=O)Nc2ncc(Cl)cc2Cl)c([N+](=O)[O-])n1 (stereo not drawn) the results were pPAFAH FP inh 2, DAGLB inhibitor -11, PAFAH1B3 inh 10, ATG4B inh -5, PAFAH1B2 inh 4 and PAFAH2 FP inh 0.
`COC(=O)C(Sc1nc(C)cc(C)c1C#N)c1ccccc1` (stereo not drawn) gave pPAFAH FP inh 3, DAGLB inhibitor -8, PAFAH1B3 inh 9, ATG4B inh 50*, PAFAH1B2 inh -10, PAFAH2 FP inh 5 and PLA2 ctr 56*.
For O=C(c1cc(-c2ccco2)on1)N1CCCc2ccccc21 the results were pPAFAH FP inh 25*, DAGLB inhibitor 5, PAFAH1B3 inh -1, ATG4B inh 63*, PAFAH1B2 inh 2, PAFAH2 FP inh 6 and PLA2 ctr 49.
Screening O=C(NNC(=O)C(Cl)Cl)c1cnn(-c2ccccc2)c1C(F)(F)F returned pPAFAH FP inh -2, DAGLB inhibitor 2, PAFAH1B3 inh 1, ATG4B inh -3, PAFAH1B2 inh 8 and PAFAH2 FP inh 6.
Screening Cc1ccccc1N1CCN(C(=O)NCc2cccc(Cl)c2)CC1 returned pPAFAH FP inh 4, DAGLB inhibitor -10, PAFAH1B3 inh 4, ATG4B inh 61*, PAFAH1B2 inh 1, PAFAH2 FP inh 0 and PLA2 ctr 73*.
COc1cc(C(=O)Nc2ccc(F)cc2Cl)ccc1OCC(=O)N1CCOCC1 was read as pPAFAH FP inh 2, DAGLB inhibitor -1, PAFAH1B3 inh 12, ATG4B inh 1, PAFAH1B2 inh 1 and PAFAH2 FP inh -2.
For Cc1ccccc1CNC(=O)CN(c1ccccc1Cl)S(C)(=O)=O the results were pPAFAH FP inh 0, DAGLB inhibitor -4, PAFAH1B3 inh 3, ATG4B inh -6, PAFAH1B2 inh 3 and PAFAH2 FP inh 10.
For COC(=O)NNC(=O)COc1cc(C)c(Br)cc1C(C)C the results were pPAFAH FP inh 1, DAGLB inhibitor -3, PAFAH1B3 inh 9, ATG4B inh 41*, PAFAH1B2 inh 6, PAFAH2 FP inh -1 and PLA2 ctr -14.
For Cc1cccc(C)c1NC(=O)CCCSc1nc2ccccc2s1 the results were pPAFAH FP inh 5, DAGLB inhibitor -9, PAFAH1B3 inh -5, ATG4B inh 47*, PAFAH1B2 inh -1, PAFAH2 FP inh 2 and PLA2 ctr 31.
COc1ccc(NS(=O)(=O)c2cc(N=Nc3c(O)[nH]c(=O)[nH]c3=O)ccc2Cl)cc1 was read as pPAFAH FP inh 17, DAGLB inhibitor 3, PAFAH1B3 inh 3, ATG4B inh 1, PAFAH1B2 inh 7 and PAFAH2 FP inh 7.
Cc1ccc2nc(-c3ccc(NS(=O)(=O)c4c(C)n(C)c(=O)n(C)c4=O)cc3)sc2c1 was read as pPAFAH FP inh 4, DAGLB inhibitor 2, PAFAH1B3 inh 3, ATG4B inh -19, PAFAH1B2 inh -2 and PAFAH2 FP inh 1.
Screening Cc1ccc(-c2cc(C(=O)O)c3sc(N4CCCCC4)nc3n2)cc1 returned pPAFAH FP inh -1, DAGLB inhibitor 3, PAFAH1B3 inh 2, ATG4B inh 40*, PAFAH1B2 inh 11, PAFAH2 FP inh -4 and PLA2 ctr -6.
C[C@@H]1COC(=O)[C@H](Cc2ccc(F)cc2)CC/C=C/C[C@@H](CC(=O)N[C@@H](CO)Cc2ccccc2)C(=O)N1 was read as pPAFAH FP inh 0, DAGLB inhibitor -2, PAFAH1B3 inh 2, ATG4B inh -1, PAFAH1B2 inh 11 and PAFAH2 FP inh 0.
CCOC(=O)C1CCCN(C(=O)c2ccc3c(=O)n(Cc4ccccc4OC)c(=S)[nH]c3c2)C1 (stereo not drawn) was read as pPAFAH FP inh 4, DAGLB inhibitor -2, PAFAH1B3 inh 2, ATG4B inh 51*, PAFAH1B2 inh 2, PAFAH2 FP inh 5, ATG4B confirm 74* and PLA2 ctr 44.
For COc1ccc(-c2ccc(NC(=O)c3ccco3)cc2)nn1 the results were pPAFAH FP inh -8, DAGLB inhibitor 2, PAFAH1B3 inh 5, ATG4B inh 0, PAFAH1B2 inh 0 and PAFAH2 FP inh 2.
O=C(O)c1cc([N+](=O)[O-])ccc1NCc1ccccc1Cl was read as pPAFAH FP inh 7, DAGLB inhibitor 10, PAFAH1B3 inh 7, ATG4B inh 48*, PAFAH1B2 inh 20, PAFAH2 FP inh -5, ATG4B confirm 64* and PLA2 ctr 45.
O=C(COC(=O)c1ccc2c(=O)n3c(nc2c1)CCC3)Nc1ccc(OC(F)F)cc1 was read as pPAFAH FP inh 2, DAGLB inhibitor -3, PAFAH1B3 inh 0, ATG4B inh -2, PAFAH1B2 inh 5 and PAFAH2 FP inh 0.
COc1ccc(NC(=O)COC(=O)C2CCC(C(C)(C)C)CC2)c([N+](=O)[O-])c1 (stereo not drawn) was read as pPAFAH FP inh 5, DAGLB inhibitor -2, PAFAH1B3 inh 11, ATG4B inh 4, PAFAH1B2 inh 5 and PAFAH2 FP inh 6.
O=C(c1ccc2c(=O)n(C3CCCC3)c(=S)[nH]c2c1)N1CCCCCC1 was read as pPAFAH FP inh 6, DAGLB inhibitor -4, PAFAH1B3 inh 7, ATG4B inh 62*, PAFAH1B2 inh 12, PAFAH2 FP inh 3 and PLA2 ctr 65*.
Screening COC(CNC(=O)C1CC(=O)N(CCc2ccc(C)cc2)C1)OC (stereo not drawn) returned pPAFAH FP inh 4, DAGLB inhibitor -1, PAFAH1B3 inh -5, ATG4B inh -7, PAFAH1B2 inh 5 and PAFAH2 FP inh 4.

Bioassay records (PubChem)
